{"source": "the supplement of paper PMC6992640", "note": "± gives the standard deviation of the averaged measurements.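 Further: PDX cells carrying CMV promoter-driven luciferase, viability read as total photon flux per second by IVIS imaging following D-luciferin, vehicle control 0.1% DMSO.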", "data": [{"tested_on": "WHIM30 (cells of a triple-negative basal-like breast cancer xenograft)", "experiment": "cell viability (% of vehicle); higher = less cytotoxic", "conditions": "10 µM; 72 h", "values": [{"smiles": "CC12CCC3c4ccc(O)cc4CCC3C1CCC2=O", "note": "(centres undefined) [Estrone]", "cell viability": "153 ± 14"}, {"smiles": "CO[C@@]1(NC(=O)[C@H](C(=O)[O-])c2ccc(O)cc2)C(=O)N2C(C(=O)[O-])=C(CSc3nnnn3C)CO[C@@H]21.[Na+].[Na+]", "note": "[Moxalactam (sodium salt)]", "cell viability": "126 ± 2.9"}, {"smiles": "CC(C)c1cc(C(=O)N2Cc3ccc(CN4CCN(C)CC4)cc3C2)c(O)cc1O", "cell viability": "176 ± 25"}, {"smiles": "Cl.O=C1NCC2(CCN(CCc3ccccc3)CC2)O1", "note": "[Fenspiride HCl]", "cell viability": "93.8 ± 14"}, {"smiles": "C#C[C@]1(O)CC[C@H]2[C@@H]3CCC4=CC(=O)CC[C@@H]4[C@H]3C(=C)C[C@@]21CC", "note": "[Etonogestrel]", "cell viability": "146 ± 16"}, {"smiles": "CC(C)(C#N)c1cc(Cn2cncn2)cc(C(C)(C)C#N)c1", "note": "[Anastrozole]", "cell viability": "124.2 ± 0.85"}, {"smiles": "O=C(Nc1cccc2c(=O)cc(-c3nn[nH]n3)oc12)c1ccc(OCCCCc2ccccc2)cc1", "note": "[Pranlukast]", "cell viability": "152 ± 11"}, {"smiles": "CO[C@H]1C(=O)[C@]2(C)[C@@H](OC)C[C@H]3OC[C@@]3(OC(C)=O)[C@H]2[C@H](OC(=O)c2ccccc2)[C@]2(O)C[C@H](OC(=O)[C@H](O)[C@@H](NC(=O)OC(C)(C)C)c3ccccc3)C(C)=C1C2(C)C", "note": "[Cabazitaxel]", "cell viability": "107 ± 4.8"}, {"smiles": "COc1ccccc1OCC(O)CO", "note": "(centres undefined) [Guaifensin]", "cell viability": "141 ± 10"}, {"smiles": "O=C(Nc1c(Cl)cncc1Cl)c1ccc(OC(F)F)c(OCC2CC2)c1", "note": "[Roflumilast]", "cell viability": "151 ± 5.7"}, {"smiles": "CCCCCC(O)C=CC1C(O)CC(=O)C1CCCCCCC(=O)O", "note": "(centres undefined) [Alprostadil]", "cell viability": "141 ± 4.9"}, {"smiles": "CCCc1nc(C(C)(C)O)c(C(=O)O)n1Cc1ccc(-c2ccccc2-c2nn[nH]n2)cc1", "note": "[Olmesartan]", "cell viability": "154 ± 25"}, {"smiles": "CC12CCC3c4ccc(O)cc4CCC3C1CCC2O", "note": "(centres undefined) [Estradiol]", "cell viability": "74.2 ± 6.9"}, {"smiles": "N=C(N)NCCCC[C@@H]1NC(=O)CCSSC[C@@H](C(N)=O)NC(=O)[C@@H]2CCCN2C(=O)[C@H](Cc2c[nH]c3ccccc23)NC(=O)[C@H](CC(=O)O)NC(=O)CNC1=O", "note": "[Eptifibatide]", "cell viability": "138 ± 4.8"}, {"smiles": "C#CC1(O)CCC2C3CCC4=CC(=O)CCC4C3CCC21CC", "note": "(centres undefined) [Levonorgestrel]", "cell viability": "155 ± 2.3"}, {"smiles": "CCC(=O)OCC(=O)C1(OC(=O)CC)C(C)CC2C3CCC4=CC(=O)C=CC4(C)C3(Cl)C(O)CC21C", "note": "(centres undefined) [Beclomethasone dipropionate]", "cell viability": "123 ± 10"}, {"smiles": "C[C@@H]1C[C@H]2[C@H]3CCC4=CC(=O)C=C[C@]4(C)[C@@]3(F)[C@@H](O)C[C@]2(C)[C@@]1(O)C(=O)CO", "note": "[Dexamethasone (DHAP)]", "cell viability": "189 ± 29"}, {"smiles": "O=C(NS(=O)(=O)c1ccc(Br)s1)c1ccc(Cl)cc1Cl", "note": "[Tasisulam]", "cell viability": "172 ± 15"}, {"smiles": "Nc1nnc(-c2cccc(Cl)c2Cl)c(N)n1", "note": "[Lamotrigine]", "cell viability": "175 ± 4.1"}, {"smiles": "Cl.O=C(CCCN1CCC(O)(c2ccc(Cl)cc2)CC1)c1ccc(F)cc1", "note": "[Haloperidol hydrochloride]", "cell viability": "60.2 ± 8.8"}, {"smiles": "CC(=O)OC1(C(C)=O)CCC2C3C=C(C)C4=CC(=O)CCC4(C)C3CCC21C", "note": "(centres undefined) [Megestrol Acetate]", "cell viability": "127.9 ± 0.7"}, {"smiles": "O=c1c(O)c(-c2ccc(O)c(O)c2)oc2cc(O)cc(O)c12", "note": "[Quercetin]", "cell viability": "128 ± 17"}, {"smiles": "O=NN(CCCl)C(=O)NCCCl", "note": "[Carmustine]", "cell viability": "123 ± 8.1"}, {"smiles": "O=C(CCCN1CCN(c2ccccn2)CC1)c1ccc(F)cc1", "note": "[Azaperone]", "cell viability": "85.8 ± 2.8"}, {"smiles": "CC(NCCc1ccc(O)cc1)C(O)c1ccc(O)cc1.Cl", "note": "(centres undefined) [Ritodrine HCl]", "cell viability": "111 ± 4.8"}, {"smiles": "C#CC1(O)CCC2C3CCc4cc(OC)ccc4C3CCC21C", "note": "(centres undefined) [Mestranol]", "cell viability": "121.2 ± 0.15"}, {"smiles": "C=CCNC1=C2CC(C)CC(OC)C(O)C(C)C=C(C)C(OC(N)=O)C(OC)C=CC=C(C)C(=O)NC(=CC1=O)C2=O", "note": "(centres undefined)", "cell viability": "85.1 ± 8.4"}, {"smiles": "CCCN(CCC)S(=O)(=O)c1ccc(C(=O)O)cc1", "note": "[Probenecid]", "cell viability": "155 ± 8.7"}, {"smiles": "Cc1onc(-c2ccccc2)c1C(=O)NC1C(=O)N2C1SC(C)(C)C2C(=O)[O-].O.[Na+]", "note": "(centres undefined) [Oxacillin sodium monohydrate]", "cell viability": "168 ± 8.6"}, {"smiles": "NS(=O)(=O)c1cc2c(cc1Cl)NCNS2(=O)=O", "note": "[Hydrochlorothiazide]", "cell viability": "139 ± 11"}, {"smiles": "NCCc1cnc[nH]1.O=P(O)(O)O.O=P(O)(O)O", "note": "[Histamine Phosphate]", "cell viability": "149 ± 14"}, {"smiles": "CCC1C(=O)N(C)c2cnc(Nc3ccc(C(=O)NC4CCC(N5CCN(CC6CC6)CC5)CC4)cc3OC)nc2N1C(C)C", "note": "(centres undefined) [BI6727 (Volasertib)]", "cell viability": "176.9 ± 1.6"}, {"smiles": "CCC1OC(=O)C(C)C(OC2CC(C)(OC)C(O)C(C)O2)C(C)C(OC2OC(C)CC(N(C)C)C2O)C(C)(O)CC(C)CN(C)C(C)C(O)C1(C)O", "note": "(centres undefined) [Azithromycin]", "cell viability": "119 ± 24"}, {"smiles": "CC(C)Cn1cnc2c(N)nc3ccccc3c21", "note": "[Imiquimod]", "cell viability": "116 ± 8"}]}]}
